Measured values from PubChem BioAssay (NCI).
Compounds without any hit were thinned out: in the full panel of roughly 83,000, 20% have a hit.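 Each cell line was grown in a 96-well plate and treated with one concentration of compound for 48 hours. Values below 10 were considered active.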 A number with no mark means an inactive call. Activity calls are given as the source filed them.

Tests used:
Assay in all cases: NCI-60 one-dose screen, 48 h (100 = growth as untreated, 0 = no growth, -100 = all killed)
Conditions in all cases: 10 µM unless noted
[1] = tested on: SR leukemia
[2] = tested on: RPMI-8226 leukemia
[3] = tested on: OVCAR-8 ovarian
[4] = tested on: OVCAR-5 ovarian
[5] = tested on: OVCAR-4 ovarian
[6] = tested on: SK-OV-3 ovarian
[7] = tested on: IGROV1 ovarian
[8] = tested on: OVCAR-3 ovarian
[9] = tested on: HS 578T breast
[10] = tested on: NCI/ADR-RES ovarian
[11] = tested on: T-47D breast
[12] = tested on: BT-549 breast
[13] = tested on: MDA-MB-435 melanoma
[14] = tested on: SW-620 colon
[15] = tested on: MCF7 breast
[16] = tested on: HCT-116 colon
[17] = tested on: HCC-2998 colon
[18] = tested on: KM12 colon

| SMILES | growth [1] | growth [2] | growth [3] | growth [4] | growth [5] | growth [6] | growth [7] | growth [8] | growth [9] | growth [10] | growth [11] | growth [12] | growth [13] | growth [14] | growth [15] | growth [16] | growth [17] | growth [18] |
| --- | --- | --- | --- | --- | --- | --- | --- | --- | --- | --- | --- | --- | --- | --- | --- | --- | --- | --- |
| COc1cc(/C=N/O)nc(-c2ccccn2)c1 | 9.23% (active) | 18.7% | 17.6% | 45.3% | 22.2% | 28.6% | 19.2% | 18.2% | 65% | 4.37% (active) | 37.5% | 33.7% | 23.6% | 27.4% | 15.9% | 20.9% | 26.4% |  |
| C=C1C(=O)O[C@H]2[C@H]1CC/C(CNS(=O)(=O)c1cccc3ccccc13)=C\CC[C@@]1(C)O[C@@H]21 | 10.7% | -16.5% (active) | 38.5% | 61.9% | 42.8% | 107% | 15.4% | 11.1% | 60.9% | 74.3% | 24.5% | 37.2% | 38.1% | -34.9% (active) | 16.2% | -60.7% (active) | 71.5% |  |
| NC(=NCCCOc1ccc(F)cc1)Nc1ccc(Cl)cc1 | 72% | 85.3% | 90.1% | 54.5% | 46% | 75.6% | 30.9% | 89.6% | 81.9% | 77.3% | 18.6% | 52.8% | 46.8% | 56.9% | 7.28% (active) | 16.5% | 40.8% | 76.7% |
| N#C/C(=C\c1ccc(C(F)(F)F)cc1)c1cc2ccccc2[nH]1 | 95.7% | 72% | 101% | 108% | 92% | 93% | 94.5% | 104% | 104% | 104% | 89.8% | 94.1% | 97.1% | 100% | 77.4% | 94.9% | 116% |  |
| O=C1c2ccccc2CCC12OC2c1cn(-c2ccccc2)nc1-c1ccc(Cl)cc1 (stereo not drawn) | 70.4% | 81.3% | 94.5% | 111% | 99.2% | 111% | 95.1% | 115% | 93.3% | 102% | 93.1% | 126% | 100% | 95.6% | 87.7% | 47.4% | 108% |  |
| COc1cc2c(-c3cc4c(cc3CNCCc3ccc5c(c3)OCO5)OCO4)cccc2c(OC)c1O | 27.8% | 63.8% | 79.9% | 90.9% | 88.4% | 99.6% | 61.6% | 86.1% | 86.8% | 74.5% | 67.3% | 91.3% | 96.9% | 85.4% | 76.8% | 60.7% | 42.7% | 96.5% |
| N#CC1C(C#N)C(C(=O)c2ccc(Br)cc2)N2c3ccccc3C=CC12 (stereo not drawn) | 34.9% | 94.1% | 90.9% | 55.2% | 43.7% | 79.4% | 39.7% | 75.5% | 77.6% | 64.1% | 49.3% | 93.2% | 16% | 66.4% | 13% | 68.5% | 50.7% | 22.3% |
| Cc1ccccc1NS(=O)(=O)c1cccc(C(=O)Nc2ccc(Br)cc2)c1 | 45.2% [25 µM] | 33.6% [25 µM] | 40.5% [25 µM] | 76.7% [25 µM] | 36.5% [25 µM] | 46.3% [25 µM] | 40.5% [25 µM] | 47.3% [25 µM] | 59.1% [25 µM] | 19.1% [25 µM] | 25.8% [25 µM] | 31.2% [25 µM] | 28.3% [25 µM] | 58.8% [25 µM] | 30% [25 µM] | 30.5% [25 µM] | 67.3% [25 µM] |  |
| O=C1c2cccc3c(-c4ccc5c(c4)ncn5C4CCCCC4)ccc(c23)C(=O)N1CCO | 84.7% | 66.3% | 83.2% | 110% | 86% | 109% | 96.2% | 88.9% | 94.7% | 89.1% | 68% | 95.2% | 109% | 104% | 97.8% | 80% | 93.2% |  |
| COc1ccc(C(=O)NNc2nc(Cl)nc(N3CCN(C(c4ccccc4)c4ccccc4)CC3)n2)cc1 | -29.6% (active) | 84.2% | 34.1% | 96.9% | 20.5% | 101% | -59.7% (active) | -71.5% (active) | 67.1% | 50% | 85.5% | 52.2% | 90.6% | 9.22% (active) | 89.3% | 9% (active) | -10.7% (active) | 92.4% |
| O=C(c1nc2ccccc2[nH]1)C1C(c2ccc(Br)cc2)C2CC3CCCC[C@H]3N2[C@@]12C(=O)Nc1cc(Cl)ccc12 (stereo partly drawn) | 31.3% | 17% | 58.5% | 46.8% | 34.7% | 67.6% | 28.8% | 34.3% | 66.8% | 46.7% | 29.1% | 71.6% | 23.7% | 31.2% | 16% | 21.1% | 39.7% | 37.9% |
| COc1cc2c(=O)n(CCN)c3c4cc5c(cc4ccc3c2cc1OC)OCO5 | -26% (active) | -41.7% (active) | -49.9% (active) | -76.9% (active) | -76% (active) | 16.6% | -75.6% (active) | -79.3% (active) | 25.8% | -37.3% (active) | 27.1% | 35.2% | -91% (active) | -75.6% (active) | 17.6% | -70.9% (active) | 44.9% | -64% (active) |
| Cc1ccc(C(=O)/C(=C\c2ccc([N+](=O)[O-])cc2)S(=O)Cc2ccc(Cl)cc2)cc1 (stereo not drawn) | 6.07% (active) | -28.1% (active) | 25.6% | 45.8% | 58.9% | 106% | 1.23% (active) | 22.4% | 36.9% | 30.5% | -19.1% (active) | 62% | 50.1% | 7.46% (active) | 15.2% | -50.1% (active) | 58.8% | 46.6% |
| O=C1c2ccc3c4c(ccc(c24)C(=O)N1CCCNCc1ccccc1F)C(=O)N(CCCNCc1ccccc1F)C3=O | -37.8% (active) | -32.2% (active) | -17.4% (active) | -23% (active) | -98.4% (active) | -21.8% (active) | -57.7% (active) | -63% (active) | -23.7% (active) | -18.4% (active) | -27.9% (active) | -85.4% (active) | -74.3% (active) | -73.3% (active) | -80.5% (active) | -37.7% (active) | -93.1% (active) | -76.1% (active) |
| CCCOC(=O)N[C@H]1CCc2c(Cl)c(OC)c(OC)c(OC)c2-c2ccc(SC)c(=O)cc21 | 4.56% (active) | -2.97% (active) | 21.6% | 44.7% | 36.3% | 38.3% | 11.7% | -24.7% (active) | 9.75% (active) | 13.6% | 45.9% | 1.4% (active) | -26.9% (active) | 20.2% | 14.7% | 0.896% (active) | 22.6% |  |
| C=CCN1C(=O)/C(=C/C(=O)OC)S/C1=N\NC(=O)c1cc2ccc1/C=C\c1ccc(cc1)/C=C\2 | 1.79% (active) | -9.36% (active) | 88.2% | 96.1% | 97.1% | 140% | 89.2% | 86.4% | 93.6% | 89.5% | 62.8% | 61.7% | 100% | 44.5% | 51.5% | 54% | 108% | 81.6% |
| CCOC(=O)Oc1c(OC)cc(C(=O)c2ccc(OC)c(OC(=O)CCl)c2OC)cc1OC | 29.4% | 18.4% | 25.5% | 77% | 79.8% | 19.7% | 40.4% | -18.4% (active) | 15.2% | -5.85% (active) | 36.2% | 42.4% | -35.9% (active) | 21.9% | 16.6% | 11.4% | 43.3% |  |
